This note sets out measurements from PubChem BioAssay (NCI).

SMILES strings stand for the structures. Several values for one entry are separate records, joined by “and”; a condition that tells them apart may be missing. Equal values may be shown once. Compounds without any hit were thinned out: in the full panel of roughly 79,000, 15% have a hit. Where a structure was tested more than once in an assay, its records may differ in their call. Activity calls are given as the source filed them. Cut-off read from the data, not from the text of the source: active = growth inhibition above about 70%; inactive = the rest.

A short description of assay [1]: NCI Yeast Anticancer Drug Screen. Data for the rad50 strain (AID 155).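 Note: 0% = growth of vehicle-only cultures of the same strain.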 Particulars: S. cerevisiae rad50 strain growth inhibition; at 50.0 µM; stronger effect = higher value. The method, boiled down: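 Relative growth inhibition (compound vs vehicle) was measured in yeast with a defined repair-gene alteration.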
Assay [2] in a line: NCI Yeast Anticancer Drug Screen. Data for the mec2-1 strain (AID 157). Particulars: S. cerevisiae mec2-1 strain, at 50.0 µM, stronger effect = higher value. The essentials:
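Readout is yeast growth inhibition, normalised to vehicle-treated controls, in the mec2-1 strain exposed to compound.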

Assay [3] can be described thus: NCI Yeast Anticancer Drug Screen. Data for the sgs1 mgt1 strain (AID 161).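 Note: 0% = growth of cultures given vehicle only.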 Particulars: S. cerevisiae sgs1 mgt1 strain, at 50.0 µM, stronger effect = higher value. The method, boiled down:
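Yeast cells carrying a defined DNA-repair defect were exposed to test compounds. Growth inhibition was measured relative to vehicle-treated controls.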

Assay [4] in a line: NCI Yeast Anticancer Drug Screen. Data for the cln2 rad14 strain (AID 165).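 Note: 0% = growth equal to vehicle treated cultures.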 The settings on record: S. cerevisiae cln2 rad14 strain, at 50.0 µM, stronger effect = higher value. The essentials: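 Relative to vehicle controls, growth inhibition of compound-treated cln2 rad14 yeast was recorded.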
Assay [5] in a line: NCI Yeast Anticancer Drug Screen. Data for the bub3 strain (AID 167). The settings on record: S. cerevisiae bub3 mutant strain, at 50.0 µM, stronger effect = higher value. The essentials:
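Screening used yeast with an engineered genetic alteration affecting cell cycle control. Compound-exposed cultures were compared with vehicle cultures, and reduced growth was taken as inhibition.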

Assay [6] in a line: NCI Yeast Anticancer Drug Screen. Data for the mlh1 rad18 strain (AID 175). Particulars: S. cerevisiae mlh1 rad18 strain growth inhibition; at 50.0 µM; stronger effect = higher value. The method, boiled down: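 Test agents were incubated with a yeast strain of defined genotype (DNA damage repair defect). Inhibition of growth was derived by comparison with vehicle-exposed cultures.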

For the molecule `C/C(=N\N=C(N)N)C(CN1CCCCC1)C(c1ccccc1)c1c(O)c2ccccc2oc1=O` (stereo unspecified), the growth inhibition in assay [1] is 13.7% (inactive); in assay [2], -2.6% (inactive); in assay [3], 10.6% (inactive); in assay [4], 24.4% (inactive); in assay [5], 28.9% (inactive); in assay [6], 16.9% (inactive).

For the molecule `CN1C(=O)C(C)(C2=CCCCC2)C(=O)NC1=S` (stereo unspecified), the growth inhibition is 1.55% (inactive) in assay [1]; 1.65% (inactive) in assay [2]; 11.8% (inactive) in assay [3]; -17.4% (inactive) in assay [4]; -1.9% (inactive) in assay [5]; 11.9% (inactive) in assay [6].

Regarding `CNC(=O)Oc1ccccc1N`, the growth inhibition in assay [1] was -2.8% (inactive); in assay [2] it was -1.15% (inactive); in assay [3] it was -5.05% (inactive); in assay [4] it was 3.7% (inactive); in assay [5], -25.2% (inactive); in assay [6] it was -5.2% (inactive).

On to `CCCCOP(=O)(CCCC)OCCCC.CCCCOP(=O)(CCCC)OCCCC.CCCCOP(=O)(CCCC)OCCCC.CCCCOP(=O)(CCCC)OCCCC.O.O.[Co+2].[O-][Cl+3]([O-])([O-])O`, for which the growth inhibition in assay [1] was 25.4% (inactive); in assay [2] it was 5.55% (inactive); in assay [3], 7.35% (inactive); in assay [4], 17.6% (inactive); in assay [5], 19.8% (inactive); in assay [6] it was 5.8% (inactive).

As for `N.N.N.N.[Co+3].[O-][Cl+3]([O-])([O-])[O-].[OH3+].[OH3+]`, the growth inhibition was -25.4% (inactive) in assay [1]; -1.15% (inactive) in assay [2]; -22.3% (inactive) in assay [3]; 13.9% (inactive) in assay [4]; -6% (inactive) in assay [5]; -13.6% (inactive) in assay [6].

Regarding `N/C(=N\N=C\c1ccccc1O)N[N+](=O)[O-]`, the growth inhibition in assay [1] was -17.5% (inactive); in assay [2] it was -22.9% (inactive); in assay [3] it was -14.8% (inactive); in assay [4], -108% (inactive); in assay [5], -19.2% (inactive); in assay [6] it was -5.85% (inactive).

Take `CC[C@@]1(O)C(=O)OCc2c1cc1n(c2=O)Cc2c-1nc1ccccc1c2C=Nc1ccc(N[C@@H]2c3cc4c(cc3[C@@H](c3cc(OC)c(O)c(OC)c3)[C@H]3C(=O)OC[C@@H]32)OCO4)cc1`: the growth inhibition in assay [1] was 49.7% (inactive) and 82.5% (active); in assay [2], 71.6% (active) and 76.7% (active); in assay [3], 69.9% (inactive) and 80.4% (active); in assay [4], 54% (inactive) and 77.9% (active); in assay [5], 50.3% (inactive) and 83.3% (active); in assay [6], 46% (inactive) and 81.2% (active).

Consider `CC(=O)OC1CCC2C3CCC4CC5(CCC4(C)C3CCC12C)CO5` (stereo unspecified), for which the growth inhibition is -2.45% (inactive) in assay [1]; -10.7% (inactive) in assay [2]; -26.2% (inactive) in assay [3]; 1.2% (inactive) in assay [4]; 1.75% (inactive) in assay [5]; 1.2% (inactive) in assay [6].

Consider `COc1ccc(CCNC2CC3CCC2(C)C3(C)C)cc1OC` (stereo unspecified), for which the growth inhibition was 15.6% (inactive) in assay [1]; 12.8% (inactive) in assay [2]; 11.5% (inactive) in assay [3]; -22.3% (inactive) in assay [4]; 8.75% (inactive) in assay [5]; 24.9% (inactive) in assay [6].

With `CCOP(=O)(CC)C(Cl)(Cl)Cl` (stereo unspecified), the growth inhibition in assay [1] is 2.4% (inactive); in assay [2] it was -18.5% (inactive); in assay [3], -5.95% (inactive); in assay [4], -24.1% (inactive); in assay [5] it was 6.05% (inactive); in assay [6], -2.2% (inactive).

`COc1c2c(nc3ccccc13)-c1cc3c(c(=O)n1C2)COC(=O)C3(O)CC(=O)N1CCOCC1` (stereo unspecified): the growth inhibition is 9.5% (inactive) in assay [1]; -4.25% (inactive) in assay [2]; 0.2% (inactive) in assay [3]; 52.5% (inactive) in assay [4]; -6.5% (inactive) in assay [5]; 6.35% (inactive) in assay [6].

`O=C1SCCC1NP(=O)(Oc1ccccc1)Oc1ccccc1` (stereo unspecified): the growth inhibition in assay [1] is 5.35% (inactive); in assay [2] it was 23.1% (inactive); in assay [3], -1.35% (inactive); in assay [4] it was -10.9% (inactive); in assay [5], 9.25% (inactive); in assay [6], 21.9% (inactive).

Take `COc1cc(C(c2c(O)c3ccccc3oc2=O)c2c(O)c3ccccc3oc2=O)cc(OC)c1OC`: the growth inhibition was -2.1% (inactive) in assay [1]; -8.15% (inactive) in assay [2]; -10.2% (inactive) in assay [3]; 0.9% (inactive) in assay [4]; -11.7% (inactive) in assay [5]; -2.85% (inactive) in assay [6].

`CC[As](CC)SCC1OC(OC(C)=O)C(OC(C)=O)C(OC(C)=O)C1OC(C)=O` (stereo unspecified): the growth inhibition in assay [1] was 99.1% (active); in assay [2] it was 98.5% (active); in assay [3], 68.2% (inactive); in assay [4], 99.5% (active); in assay [5], 65.8% (inactive); in assay [6] it was 98.9% (active).

Turning to `COc1cc([C@@H]2c3cc4c(c(O)c3C[C@H]3COC(=O)[C@@H]32)OCO4)cc(OC)c1OC`, the growth inhibition in assay [1] was -5.65% (inactive) and 13.2% (inactive); in assay [2], 9.3% (inactive) and 7.85% (inactive); in assay [3] it was 2.65% (inactive) and 2.95% (inactive); in assay [4], 0.1% (inactive) and 15.8% (inactive); in assay [5], 15.4% (inactive) and 23.4% (inactive); in assay [6], 28.2% (inactive) and 30.5% (inactive).

Take `O=C(CCl)N(CCO)CCO`: the growth inhibition in assay [1] was -0.85% (inactive); in assay [2], 1.5% (inactive); in assay [3], -2.4% (inactive); in assay [4] it was -30.7% (inactive); in assay [5] it was 6.3% (inactive); in assay [6], 0.95% (inactive).

Consider `CN(C)P(N)(=S)N(C)C`, for which the growth inhibition in assay [1] is -2.75% (inactive); in assay [2] it was -9.15% (inactive); in assay [3], -1.3% (inactive); in assay [4], -15.8% (inactive); in assay [5], -22.6% (inactive); in assay [6], -7.05% (inactive).

For `C=CC(N)=O` (tested in a mixture with another compound), the growth inhibition was 1.15% (inactive) in assay [1]; -7.1% (inactive) in assay [2]; 8.2% (inactive) in assay [3]; 0.4% (inactive) in assay [4]; 15.8% (inactive) in assay [5]; 2.2% (inactive) in assay [6].

Regarding `Oc1ccccc1-c1ccccc1`, the growth inhibition in assay [1] was 16.6% (inactive) and 17.9% (inactive); in assay [2] it was 11.1% (inactive) and 14.4% (inactive); in assay [3], 11% (inactive) and 8.2% (inactive); in assay [4] it was -16.1% (inactive) and 0.75% (inactive); in assay [5], -2.55% (inactive) and -8.25% (inactive); in assay [6], 21.4% (inactive) and 20.1% (inactive).

With `S=C=Nc1ccccn1`, the growth inhibition in assay [1] was 9.9% (inactive); in assay [2], 3.35% (inactive); in assay [3], 22.1% (inactive); in assay [4], 7.8% (inactive); in assay [5], 30.6% (inactive); in assay [6], 21.9% (inactive).

`CC(=O)CC(C)=O.CC(=O)CC(C)=O.CC(=O)CC(C)=O.[Cr]`: the growth inhibition in assay [1] is 20.2% (inactive); in assay [2] it was -8.3% (inactive); in assay [3], 1.05% (inactive); in assay [4], -27.7% (inactive); in assay [5], 4.3% (inactive); in assay [6], 13.2% (inactive).
